{"source": "PubChem BioAssay (NCI)", "note": "“And” between values parts separate entries of the source, which are not always exact repeats. Identical values can stand only once. This is part of a sample that, as a whole, favours compounds with a hit. Of some 83,000 tested, about 20% had one in any assay.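 For each line, cells grew in 96-well plates with the test compound present at a single concentration for 48 hours.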 Values without a mark were called inactive. The source made the active and inactive calls. The calls were made as follows: active = growth percent below 10; inactive = the rest."}
{"tested_on": "SF-295 CNS", "test": "NCI-60 one-dose screen, 48 h (100 = growth as untreated, 0 = no growth, -100 = all killed)", "settings": "10 µM unless noted"}
{"smiles": "O=c1ccc(Cn2c(C(F)(F)F)cc3c(Cl)ncnc32)c[nH]1", "growth": "97.6%"}
{"smiles": "CC[C@]12C=CCN3CC[C@]4(C(=C(C(=O)OC)C1)Nc1cc(OC)c([C@@H]5[C@H]6O[C@H]6[C@@]6(CC)CC(C(=O)OC)=C7Nc8cc(O)ccc8[C@@]78CCN5[C@@H]68)cc14)[C@@H]32", "growth": "-47.2% (active)"}
{"smiles": "COc1ccc2[nH]cc(-c3cc4nc(-c5cn(C)c6ncccc56)cc(N)n4n3)c2c1", "growth": "-71.4% (active)"}
{"smiles": "COc1ccc2[nH]c(=O)cc(-n3ncc(C(=O)/C=C/c4cc(OC)c(OC)c(OC)c4)c3C)c2c1", "growth": "11.3%"}
{"smiles": "COc1ccc(/C=C/c2nc3ccccc3n3c(-c4cccc([N+](=O)[O-])c4)nnc23)cc1", "growth": "12.4%"}
{"smiles": "O=C(Nc1ccc(Cl)c(C(F)(F)F)c1)N1CCN(c2cc(-c3cn(-c4ccccc4)nc3-c3cccc(O)c3)ccn2)CC1", "growth": "-37.2% (active)"}
{"smiles": "O=C1Nc2ccccc2/C1=C/C(=O)c1cc2ccccc2oc1=O", "growth": "97.8%"}
{"smiles": "CN1CCN(C(=O)Oc2cc3c(c4ccccc24)[C@H](CCl)CN3C(=O)c2cc3cc(OCCCN4CCC4)ccc3[nH]2)[C@H]2CSSC[C@H]21", "growth": "-6.36% (active)"}
{"smiles": "NS(=O)(=O)c1ccc(Nc2nc(N/N=C/c3cc(Br)c(O)c(Br)c3)nc(Nc3ccccc3)n2)cc1", "growth": "43.8%"}
{"smiles": "COc1ccc2c(c1)C(Sc1ccc(Cl)cc1)c1c(nc(N)c(C#N)c1N)O2", "note": "(configuration not stated)", "growth": "55.7%"}
{"smiles": "CS(=O)(=O)Nc1cccc(-n2c(COc3ccc(OC(F)(F)F)cc3)nc3ccccc32)c1", "growth": "92.7% and 100%"}
{"smiles": "OCCn1cc(-c2nc3ccc4[nH]ncc4c3c3c2CCCC3)cn1", "growth": "60.9%"}
{"smiles": "Cn1cc(-c2cc(N)n3nc(-c4c[nH]c5ccc(F)cc45)cc3n2)c2cccnc21", "growth": "-93.9% (active)"}
{"smiles": "COc1ccc2c(c1)N=c1c-2cc2c(O)[nH]c(=S)n2c1=O", "growth": "26.1%"}
{"smiles": "O=C(NN1C(=O)/C(=C/C=C/c2ccc([N+](=O)[O-])o2)SC1=S)c1ccncc1", "growth": "-82.8% (active)"}
{"smiles": "Cn1cc(-c2cc(N)n3nc(-c4c[nH]c5ccccc45)cc3n2)c2cc(Br)ccc21", "growth": "-93.6% (active)"}
{"smiles": "Cn1cc(-c2cc(N)n3nc(-c4c[nH]c5ccccc45)cc3n2)c2ccccc21", "growth": "-90.3% (active)"}
{"smiles": "O=C1c2cccc3c(N4CCN(c5ccccc5)CC4)ccc(c23)C(=O)N1c1cccc(-c2nn(-c3ccccc3)cc2-c2nc3ccccc3s2)c1", "growth": "103%"}
{"smiles": "O=C(c1ccc(O)cc1)C1[C@H](c2ccccc2Br)[C@@H](c2ccccc2)NC12C(=O)Nc1ccccc12", "note": "(some centres not stated)", "growth": "27.9%"}
{"smiles": "COc1ccc(-c2cc(C(=O)N=Nc3c(O)[nH]c4ccc(Cl)cc34)c3ccccc3n2)cc1", "growth": "96.7%"}
{"smiles": "CC(C)(C)OC(=O)N1CCC2(CC1)Oc1ccccc1[C@H]1CC(c3ccc(Br)cc3)=NN12", "growth": "52.5%"}
{"smiles": "Cc1cc(C(NC(=O)CCCCCNc2cccc3c2C(=O)N(C2CCC(=O)CC2=O)C3=O)c2cccc(N(C)C)c2)c(O)c2ncccc12", "note": "(configuration not stated)", "growth": "2.01% (active)"}
{"smiles": "O=C(c1ccc(O)cc1)C1[C@H](c2ccc(Cl)cc2)[C@@H](c2ccccc2)NC12C(=O)Nc1ccc(Br)cc12", "note": "(some centres not stated)", "growth": "-60.8% (active)"}
{"smiles": "Cc1ccc(C(=O)C[n+]2cccc3c4ccccc4ccc32)cc1", "growth": "23.4%"}
{"smiles": "C#CCN(C)CCCOc1ccc(N(CC)C(=O)c2cc(C(C)C)c(O)cc2O)cc1Cl", "growth": "-2.79% (active)"}
{"smiles": "O=C(OCCOCCO)N(c1cccc(Br)c1)c1nc(SCCN2CCOCC2)nc2c1cnn2CC(Cl)c1ccc(Br)cc1", "note": "(configuration not stated)", "growth": "-66.6% (active)"}
{"smiles": "COc1ccc(-c2nc3ccc(-c4nnc(SCC(=O)Nc5ccc(/C(C)=N\\O)cc5)o4)cc3[nH]2)cc1", "growth": "97.7%"}
{"smiles": "Clc1ccc2c(NCCNC34CC5CC(CC(C5)C3)C4)ccnc2c1", "growth": "-90.9% (active)"}
{"smiles": "CCOc1ccc(-c2cc(-c3cc(C(C)C)c(O)cc3C)nn2-c2ccc(S(N)(=O)=O)cc2)cc1", "growth": "35.6%"}
{"smiles": "Cc1ccc(N=Nc2c(N)nn3c(-c4cc5cc(Br)ccc5oc4=O)ccnc23)cc1", "growth": "49%"}
{"smiles": "COc1ccc(SC2c3cc(OC)ccc3Oc3nc(N)c(C#N)c(N)c32)cc1", "note": "(configuration not stated)", "growth": "55.2%"}
{"smiles": "O=C1Nc2ccc(F)cc2/C1=C/C(=O)c1cc2ccccc2oc1=O", "growth": "108%"}
{"smiles": "COc1ccc2[nH]cc(-c3cc(N)n4nc(-c5c[nH]c6ccccc56)cc4n3)c2c1", "growth": "-75.9% (active)"}
{"smiles": "O=C1Nc2cc(-c3ccc(NS(=O)(=O)c4ccc(F)c(Cl)c4)cc3)ccc2/C1=C/c1ccc[nH]1", "growth": "53.6%"}
{"smiles": "CCOC(=O)/C(F)=C/C1CC1C1CCN(C(=O)OC(C)(C)C)CC1", "note": "(configuration not stated)", "growth": "99.3%"}
{"smiles": "CN1CCN(CCS(=O)(=O)Nc2cc(-c3ccc4ncnc(Nc5ccc(F)c(Cl)c5)c4c3)cnc2Cl)CC1", "growth": "7.8% (active)"}
{"smiles": "N#Cc1cc(-c2ccc3ncnc(N4CCc5cc(F)c(Cl)cc54)c3c2)cnc1N", "growth": "40.1%"}
